Records with an inconclusive call do not appear. Active and inactive are the calls of the source. The calls were made as follows: active = hit-call score of the fitted dose curve at least 0.9, where 1 is the maximum; inconclusive = response in the unintended direction; inactive = score below 0.9.
The compounds below were run against Estrogen receptor (Homo sapiens) + Estrogen receptor beta (Homo sapiens) (UniProt P03372+Q92731) (assay: OT_ER_ERaERb_1440: Odyssey Thera (OT) 24-hour HEK293T Protein-Complementation Assay for Estrogen Receptor-alpha/-beta Homodimer (AID 2283356);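 also: heteromer of ER alpha and ER beta binding domains; hits raise reporter fluorescence and both agonists and antagonists give an increase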).
Sequence of Estrogen receptor (Homo sapiens) + Estrogen receptor beta (Homo sapiens) (P03372 whole entry, looked up, the tested form may be a part): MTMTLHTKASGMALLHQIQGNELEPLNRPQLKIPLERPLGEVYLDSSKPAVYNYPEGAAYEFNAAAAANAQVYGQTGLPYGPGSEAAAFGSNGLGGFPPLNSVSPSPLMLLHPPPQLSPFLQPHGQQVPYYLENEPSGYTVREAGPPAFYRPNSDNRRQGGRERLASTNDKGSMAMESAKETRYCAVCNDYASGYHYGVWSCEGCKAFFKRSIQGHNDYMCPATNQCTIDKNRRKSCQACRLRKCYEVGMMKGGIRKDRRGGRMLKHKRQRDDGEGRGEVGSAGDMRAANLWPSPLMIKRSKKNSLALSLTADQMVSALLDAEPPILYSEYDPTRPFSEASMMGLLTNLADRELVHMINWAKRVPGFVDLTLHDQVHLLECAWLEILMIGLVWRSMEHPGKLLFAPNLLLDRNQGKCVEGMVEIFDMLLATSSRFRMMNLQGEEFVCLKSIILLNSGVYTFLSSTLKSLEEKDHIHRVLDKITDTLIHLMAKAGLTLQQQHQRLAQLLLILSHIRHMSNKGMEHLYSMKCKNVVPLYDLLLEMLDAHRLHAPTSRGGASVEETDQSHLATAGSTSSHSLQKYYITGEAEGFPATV
Sequence of Estrogen receptor (Homo sapiens) + Estrogen receptor beta (Homo sapiens) (Q92731 whole entry, looked up, the tested form may be a part): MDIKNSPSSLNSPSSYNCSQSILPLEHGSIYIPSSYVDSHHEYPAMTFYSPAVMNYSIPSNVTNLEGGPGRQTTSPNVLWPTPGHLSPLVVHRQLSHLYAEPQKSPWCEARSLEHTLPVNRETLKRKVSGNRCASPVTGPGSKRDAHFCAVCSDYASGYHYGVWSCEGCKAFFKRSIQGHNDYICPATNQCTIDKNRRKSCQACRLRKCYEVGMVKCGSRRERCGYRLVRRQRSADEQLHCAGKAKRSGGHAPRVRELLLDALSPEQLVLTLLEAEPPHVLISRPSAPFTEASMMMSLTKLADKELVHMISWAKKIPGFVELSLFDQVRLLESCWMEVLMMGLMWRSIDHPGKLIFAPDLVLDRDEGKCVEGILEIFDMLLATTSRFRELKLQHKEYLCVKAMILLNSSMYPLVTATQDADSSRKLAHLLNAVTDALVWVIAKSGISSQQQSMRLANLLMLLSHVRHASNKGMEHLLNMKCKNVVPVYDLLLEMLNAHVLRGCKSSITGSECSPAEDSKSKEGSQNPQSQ
How it was run: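 Fragment complementation between ER alpha (310-547) and ER beta (263-489) ligand-binding domains in HEK293T cells; signal read 24 h post-dosing by laser scanning cytometer. Gain of fluorescence relative to DMSO fitted.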
With `OC1CCCC1` the outcome was “inactive”. `C=C1C2CCC(C2)C1(C)C` (stereo not drawn) was tested, and the outcome was “inactive”. `O=C1CCCC1` was tested, and the outcome was “inactive”. With `O=C(c1ccccc1)C1CCC1` the outcome was “inactive”. `CC(C)c1ccc2cc(C(C)C)ccc2c1` was tested, and the outcome was “inactive”. With `CC(C)(C)c1ccc(N)cc1` the outcome was “inactive”. With `CO[Si](OC)(OC)c1ccccc1` the outcome was “inactive”. In the case of `CC=C1CC2C=CC1C2` (stereo not drawn), the outcome is reported as “inactive”. For `CNC(=S)NN`, the outcome was “inactive”. With `c1c[nH]cn1` the outcome was “inactive”. With `C=CC(=O)NC(C)(C)CS(=O)(=O)O` the outcome was “inactive”. `CC1=CC[C@H]2C[C@@H]1C2(C)C` was tested, and the outcome was “inactive”. For `NC(=O)c1ccccc1O`, the outcome was “inactive”. `CC(C)(C)c1ccc(OC(=O)c2ccccc2O)cc1` was tested, and the AC50 was 55.2 µM (active). `CCOC(=O)Cc1cccc2ccccc12` was tested, and the outcome was “inactive”. For `CCCCC(CC)CCC(CC(C)C)OS(=O)(=O)O` (stereo not drawn), the outcome was “inactive”.

The compounds below were run against Estrogen receptor beta (Homo sapiens) (UniProt Q92731) (assay: OT_ER_ERbERb_0480: Odyssey Thera (OT) 8-hour HEK293T Protein-Complementation Assay for Estrogen Receptor-beta/-beta Homodimer (AID 2283357);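 also: active means signal gain over DMSO baseline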).
Sequence of Estrogen receptor beta (Homo sapiens) (Q92731 whole entry, looked up, the tested form may be a part): as above
How it was run: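 Fluorescence gain from complemented reporter fragments on ER-beta LBD homodimer in HEK293T was quantified against DMSO controls after 8 h treatment, fixation in 4% formaldehyde and Draq5 staining.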
For `O=C1CCCC1`, the outcome was “inactive”. In the case of `CCCCCCCC/C=C\CCCCCCCC(=O)O`, the outcome is reported as “inactive”. In the case of `O=C(c1ccccc1)C1CCC1`, the outcome is reported as “inactive”. With `CC(C)c1ccc2cc(C(C)C)ccc2c1` the outcome was “inactive”. In the case of `CC(C)(C)c1ccc(N)cc1`, the outcome is reported as “inactive”. For `CC=C1CC2C=CC1C2` (stereo not drawn), the outcome was “inactive”. With `C=CC(=O)NC(C)(C)CS(=O)(=O)O` the outcome was “inactive”. With `CC1=CC[C@H]2C[C@@H]1C2(C)C` the outcome was “inactive”. In the case of `NC(=O)c1ccccc1O`, the outcome is reported as “inactive”. With `CC(C)(C)c1ccc(OC(=O)c2ccccc2O)cc1` the outcome was “inactive”. For `CCOC(=O)Cc1cccc2ccccc12`, the outcome was “inactive”.

What follows are compounds tested against Retinoic acid receptor alpha (Homo sapiens) (UniProt P10276) (assay: NVS_NR_hRAR_Antagonist: NovaScreen (NVS) Nuclear Receptor Binding Assay for human Retinoic Acid Alpha Receptor Antagonism (RAR) (AID 2283358)).
Sequence of Retinoic acid receptor alpha (Homo sapiens) (P10276 whole entry, looked up): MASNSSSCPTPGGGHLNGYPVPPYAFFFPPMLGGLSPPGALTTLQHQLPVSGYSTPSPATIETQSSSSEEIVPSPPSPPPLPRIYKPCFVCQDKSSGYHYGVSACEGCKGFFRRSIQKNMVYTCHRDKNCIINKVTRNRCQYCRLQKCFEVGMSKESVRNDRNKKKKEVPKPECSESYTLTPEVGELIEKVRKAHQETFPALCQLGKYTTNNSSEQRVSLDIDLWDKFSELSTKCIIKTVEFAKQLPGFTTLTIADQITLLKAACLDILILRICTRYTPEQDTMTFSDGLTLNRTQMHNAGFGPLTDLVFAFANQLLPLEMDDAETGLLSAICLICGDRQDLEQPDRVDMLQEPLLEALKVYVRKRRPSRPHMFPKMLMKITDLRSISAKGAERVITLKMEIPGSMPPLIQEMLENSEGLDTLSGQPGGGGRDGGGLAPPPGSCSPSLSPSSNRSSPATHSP
How it was run: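 Chemicals were first tested in duplicate at 25 uM, then actives in concentration series, in a cell-free TR-FRET antagonist binding format. Measurements were taken 2 hours after dosing and loss of signal was evaluated against DMSO controls.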
With `CCN(CCC#N)c1ccc(N=Nc2c(Cl)cc([N+](=O)[O-])cc2Cl)cc1` the AC50 was 6.24 µM (active). With `CC(C)c1ccc2c(C(C)C)cc(C(C)C)c(S(=O)(=O)O)c2c1` the AC50 was 12.9 µM (active). In the case of `CCCCC(CC)CCC(CC(C)C)OS(=O)(=O)O` (stereo not drawn), the outcome is reported as “inactive”.

These compounds were tested against human Peroxisome Proliferator-activated Receptor alpha (PPARa), PPARA (gene 5465) (UniProt Q07869) (assay: NVS_NR_hPPARa: NovaScreen (NVS) Nuclear Receptor Binding Assay for human Peroxisome Proliferator-activated Receptor alpha (PPARa) (AID 2283359);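 also: activity means loss of TR-FRET signal versus DMSO baseline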).
Sequence of human Peroxisome Proliferator-activated Receptor alpha (PPARa), PPARA (gene 5465) (Q07869 whole entry, looked up): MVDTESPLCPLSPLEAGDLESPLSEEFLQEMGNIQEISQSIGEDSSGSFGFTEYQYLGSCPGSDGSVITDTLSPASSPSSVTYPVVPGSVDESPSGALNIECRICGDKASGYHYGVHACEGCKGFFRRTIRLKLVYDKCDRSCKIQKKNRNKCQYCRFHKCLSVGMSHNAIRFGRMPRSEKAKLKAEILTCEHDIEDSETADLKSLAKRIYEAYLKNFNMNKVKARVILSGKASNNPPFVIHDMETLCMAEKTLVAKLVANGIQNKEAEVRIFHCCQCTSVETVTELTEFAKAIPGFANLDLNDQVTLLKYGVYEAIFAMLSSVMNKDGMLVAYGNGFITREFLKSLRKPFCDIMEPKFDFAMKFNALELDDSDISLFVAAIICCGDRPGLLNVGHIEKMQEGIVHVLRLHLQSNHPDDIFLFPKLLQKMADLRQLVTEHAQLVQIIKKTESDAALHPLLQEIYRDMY
How it was run: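 One-hour incubation, cell-free extracted protein, TR-FRET binding readout; signal loss vs DMSO scored. Screen: 25 uM duplicates, confirmatory dose series for actives.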
With `CCCCCCCC[N+](C)(CCCCCCCC)CCCCCCCC` the AC50 was 6.9 µM (active). In the case of `Cc1ccc(C(C)(C)C)cc1`, the outcome is reported as “inactive”. With `CCCCCCCC/C=C\CCCCCCCC(=O)O` the AC50 was 8.82 µM (active). `Cc1cc(C)c(C)cc1C` was tested, and the outcome was “inactive”. In the case of `CC(C)c1ccc2c(C(C)C)cc(C(C)C)c(S(=O)(=O)O)c2c1`, the AC50 is reported as 7.37 µM (active).

What follows are compounds tested against PGR (gene 5241) (UniProt P06401) (assay: NVS_NR_hPR: NovaScreen (NVS) Nuclear Receptor Binding Assay for human Progestron Receptor (PR) (AID 2283360);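 also: active means loss of bound radioligand signal versus DMSO baseline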).
Sequence of PGR (gene 5241) (P06401 whole entry, looked up): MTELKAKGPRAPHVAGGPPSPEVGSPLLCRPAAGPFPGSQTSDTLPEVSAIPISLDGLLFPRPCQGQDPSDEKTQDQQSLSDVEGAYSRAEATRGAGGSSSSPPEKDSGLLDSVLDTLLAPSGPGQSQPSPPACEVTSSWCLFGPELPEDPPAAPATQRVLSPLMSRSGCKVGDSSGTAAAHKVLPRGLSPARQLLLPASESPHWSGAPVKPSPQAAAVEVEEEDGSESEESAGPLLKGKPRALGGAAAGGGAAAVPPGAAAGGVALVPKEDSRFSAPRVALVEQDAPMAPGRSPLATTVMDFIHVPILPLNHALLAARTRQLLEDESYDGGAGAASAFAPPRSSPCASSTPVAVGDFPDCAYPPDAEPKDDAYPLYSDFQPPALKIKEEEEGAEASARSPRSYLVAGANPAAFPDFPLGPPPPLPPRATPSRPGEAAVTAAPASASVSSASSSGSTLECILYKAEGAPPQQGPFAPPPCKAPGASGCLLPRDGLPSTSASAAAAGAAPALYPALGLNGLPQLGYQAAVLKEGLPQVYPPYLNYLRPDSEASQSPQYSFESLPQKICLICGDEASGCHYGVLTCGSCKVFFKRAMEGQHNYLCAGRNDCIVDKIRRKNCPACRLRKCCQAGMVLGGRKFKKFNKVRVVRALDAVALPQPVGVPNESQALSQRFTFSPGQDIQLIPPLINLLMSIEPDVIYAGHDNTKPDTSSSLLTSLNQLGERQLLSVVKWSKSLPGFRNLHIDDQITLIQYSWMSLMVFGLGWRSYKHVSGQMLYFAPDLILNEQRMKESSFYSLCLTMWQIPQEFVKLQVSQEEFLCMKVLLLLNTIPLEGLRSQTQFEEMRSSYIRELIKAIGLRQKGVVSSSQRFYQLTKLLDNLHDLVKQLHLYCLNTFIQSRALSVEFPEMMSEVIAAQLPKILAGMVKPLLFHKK
How it was run: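 Radioligand competition binding on receptor extracted from T47D cells, read by scintillation counting 18 h after dosing. Loss of signal versus DMSO; primary screen in duplicate at 25 uM, actives followed in concentration series.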
In the case of `CO[Si](CCC1CCC2OC2C1)(OC)OC` (stereo not drawn), the outcome is reported as “inactive”. In the case of `CC(C)(C)c1n[nH]c(=O)n(N)c1=O`, the AC50 is reported as 0.131 µM (active). `OCCCS` was tested, and the outcome was “inactive”.

What follows are compounds tested against Nuclear receptor subfamily 1 group I member 2 (Homo sapiens) (UniProt O75469) (assay: NVS_NR_hPXR: NovaScreen (NVS) Nuclear Receptor Binding Assay for human Pregnane X Receptor (PXR) (AID 2283365);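 also: a drop in FRET signal versus DMSO baseline means the compound binds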).
Sequence of Nuclear receptor subfamily 1 group I member 2 (Homo sapiens) (O75469 whole entry, looked up): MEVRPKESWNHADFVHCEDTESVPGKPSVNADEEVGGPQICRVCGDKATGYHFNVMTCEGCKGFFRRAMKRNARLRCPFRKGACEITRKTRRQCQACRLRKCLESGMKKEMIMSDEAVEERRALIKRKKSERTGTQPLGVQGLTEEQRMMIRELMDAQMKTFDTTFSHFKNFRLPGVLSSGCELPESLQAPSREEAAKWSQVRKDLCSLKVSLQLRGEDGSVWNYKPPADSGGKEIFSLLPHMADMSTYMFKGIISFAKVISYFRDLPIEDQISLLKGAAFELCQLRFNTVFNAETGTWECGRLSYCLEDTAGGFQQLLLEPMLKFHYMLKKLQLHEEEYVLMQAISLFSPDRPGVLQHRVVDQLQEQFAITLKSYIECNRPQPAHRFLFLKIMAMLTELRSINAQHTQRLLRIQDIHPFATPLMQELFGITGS
How it was run: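 Human PXR binding measured by TR-FRET in a cell-free format, 2 h exposure. Single-concentration duplicates at 25 uM preceded concentration-response retests of actives; endpoint fitted positively relative to DMSO, loss of signal indicating binding.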
In the case of `CC(C)C1=CC2=CC[C@@H]3[C@](C)(CCC[C@@]3(C)C(=O)O)[C@H]2CC1`, the AC50 is reported as 16 µM (active). For `CCN(CCC#N)c1ccc(N=Nc2c(Cl)cc([N+](=O)[O-])cc2Cl)cc1`, the AC50 was 0.433 µM (active). With `CC(C)c1ccc2c(C(C)C)cc(C(C)C)c(S(=O)(=O)O)c2c1` the AC50 was 0.393 µM (active). With `C1CN(SSN2CCOCC2)CCO1` the outcome was “inactive”. For `CCCCC(CC)CCC(CC(C)C)OS(=O)(=O)O` (stereo not drawn), the AC50 was 2.49 µM (active).

Source: PubChem BioAssay (EPA / NIEHS)
